# Assay results: PubChem BioAssay (NCATS)
# Records with an inconclusive call do not appear. Active and inactive are the calls of the source. Calls follow the shape of the dose curve; as a rule, active = well fitted inhibition curve with a large enough effect; inconclusive = small, poorly fitted or top-dose-only effect; inactive = no such curve, though single readings can be large or run the other way.
# Experiment: Confirmatory screen NINDS Rhodamine qHTS for Zika virus inhibitors (AID 1347161); also: nearly all actives have a fitted effect of over 60% in size
# Details: purified enzyme assay, Rhodamine110 substrate fluorescence, 15 min; series mostly up to 114 µM; activity change, negative = inhibition: at the top concentration
# Description: Avindra Nath, Ph.D., National Institute of Neurological Disorders and Stroke (NINDS), Bethesda, MD
# Radhakrishnan Padmanabhan, Ph.D., Georgetown University (GU), Washington D.C.
# Zika Virus causes congenital defects, including microcephaly and is associated with Guillain-Barre syndrome, eningoencephalitis and myelitis in infected adult. […] Using a target-based approach, we hope to establish a screening paradigm to uncover novel, cell-active NS2B-NS3 protease (Zika Virus) specific inhibitors from NCATS' collection of small molecules using qHTS.
# Four assay panel was created to identify potential Zika Virus inhibitors. Namely, (1) GU unlinked NS2B-NS3 AMC tagged protease qHTS, (2) GU unlinked NS2B-NS3 Rhodamine tagged protease qHTS, (3) NINDS linked NS2B-NS3 AMC tagged protease qHTS, (4) NINDS linked NS2B-NS3 Rhodamine tagged protease qHTS. Active compounds were re-acquired and re-screened to confirm inhibition. Inhibitors were further screened against various confirmatory and counterscreens in dose response format.
# Early Translation Branch (ETB)
# National Center for Advancing Translational Sciences (NCATS), Rockville, MD
# National Institute of Health (NIH), Bethesda, Maryland
# For the linked assay, Nath lab (NINDS) provided the purified linked NS2B-NS3 protease which is consists of hydrophilic domain of NS2B linked to the NS3 protease domain by a flexible (-[…]-) linker. Control compound aprotinin is obtained from Thermo Scientific (#78432; Waltham, Massachusetts). Rhodamine110 substrate ([N-Cbz]-Nle-Lys-Arg-Arg-Rhod110-Arg-Arg-Lys-Nle-[N-Cbz]) was purchased from either Genscript or Bachem.
# 1536-well Protease (Rhodamine110 Substrate) Assay:
# Briefly, 3 microL of enzyme (25 nM final concentration), in assay buffer (10 mM Tris-HCl pH 8.0 with 0.01% Tween 20) were dispensed into a 1,536-well solid-bottom black plate (Greiner Bio One, Monroe, NC). Twenty-three nL of compounds (final concentration range 7.28 nM to 114 microM) or control Aprotinin (final concentration range 3.47 nM to 114 microM) were transferred via Wako Pin-tool (Wako Automation, Richmond, VA). Samples were incubated (room temperature, protected from light) for 15 minutes followed by a 1 microL Rhodamine110 substrate addition (1.5 microM final concentration). Plates were then immediately read on a ViewLux High-throughput CCD imager (PerkinElmer, Waltham, MA) equipped with FITC fluorescence optics (480(20) nm excitation, 540(25) nm emission), then incubated (room temperature, protected from light) for 15 minutes (~15% conversion). The change in fluorescence intensity over the 15-minute reaction period was normalized against no-inhibitor and no-enzyme controls and the resulting percent inhibition data were fitted to a 4-parameter Hill equation. Aprotinin was used as intraplate control.
# Potency is read from the fitted curve at half-maximal effect.
Compound,Potency,"activity change, negative = inhibition"
CCC(C)/C=C(C)/C=C/C1=CC2=CC(=O)C3(C)OC(C)(O)C(C(=O)OC)C3C2=CO1 (centres undefined),21.5 µM (active),–
Cc1cc(OCCCS(C)(=O)=O)cc(C)c1-c1cccc(COc2ccc3c(c2)OCC3CC(=O)O)c1 (centres undefined),7.84 µM (active),–
Cc1noc(-c2ccc(-c3ccc(CC(=O)O)cc3)cc2)c1NC(=O)O[C@H](C)c1ccccc1Cl,4.94 µM (active),–
N#Cc1ccc(N2N=C3c4ccc(C(=O)O)cc4CC[C@@H]3[C@@H]2C2CCCC2)cc1Cl,1.75 µM (active),–
CC#C[C@@H](CC(=O)O)c1ccc(OCc2ccc(CN3CCC4(C=Cc5ccccc54)CC3)s2)cc1,3.5 µM (active),–
O=C(Nc1ccc(/C=C/c2ccc(NC(=O)c3cc(S(=O)(=O)O)c4cccnc4c3O)cc2S(=O)(=O)O)c(S(=O)(=O)O)c1)c1cc(S(=O)(=O)O)c2cccnc2c1O,2.51 µM (active),–
CC(C)C[C@H](C(=O)O)c1cc(-c2ccc(C(F)(F)F)cc2)cc(-c2ccc(C(F)(F)F)cc2)c1,3.5 µM (active),–
O=C(O)c1cccc(-c2ccc(-c3cn(C(=O)N4CCCCC4Cc4ccccc4)nn3)cc2)c1 (centres undefined),3.5 µM (active),–
CC#C[C@@H](CC(=O)O)c1ccc(OCc2cccc(-c3ccc(C(F)(F)F)cc3)c2)cc1,0.987 µM (active),–
CC(C)(C)Sc1c(CC(C)(C)C(=O)O)n(Cc2ccc(Cl)cc2)c2ccc(OCc3ccc4ccccc4n3)cc12,3.93 µM (active),–
O=S(=O)(Nc1cc(Cl)c(Oc2cnc3ccccc3c2)c(Cl)c1)c1ccc(Cl)cc1Cl,2.21 µM (active),–
COc1ccc2cc(-c3cc(-c4cc(Cl)cc(Cl)c4)nn3C(C)c3ccc(C(=O)NCCC(=O)O)cc3)ccc2c1 (centres undefined),4.94 µM (active),–
CC(O)(C(=O)O)C1CCC2(C)C1CCC1(C)C2CCC2C3(C)CCC(O)C(C)(COC4OC(CO)C(O)C(O)C4O)C3CCC21C (centres undefined),13.1 µM (active),–
Cc1cc(C)c2c(c1)C(N(Cc1cc(C(F)(F)F)cc(C(F)(F)F)c1)c1nnn(C)n1)CCCN2CC1CCC(C(=O)O)CC1 (centres undefined),4.94 µM (active),–
O=C(Nc1ccc(-c2ccc(Cl)c(Cl)c2)cc1)C1=C(O)c2ccccc2S(=O)(=O)N1,2.48 µM (active),–
C=C1/C(=C/C=C2\CCC[C@]3(C)[C@@H]([C@H](C)/C=C/[C@@H](C)C(C)C)CC[C@@H]23)C[C@@H](O)C[C@@H]1O,49.4 µM (active),–
CC1=C(C(=O)OC2CCCCC2)C(c2ccc([N+](=O)[O-])cc2)C2=C(CC(C)(C)CC2=O)N1 (centres undefined),–,-3.05% (inactive)
C[C@H]1CO[C@@H]2Cn3cc(C(=O)NCc4ccc(F)cc4F)c(=O)c(O)c3C(=O)N12,–,-3.08% (inactive)
Oc1cccc(-c2c3nc(c(-c4cccc(O)c4)c4ccc([nH]4)c(-c4cccc(O)c4)c4nc(c(-c5cccc(O)c5)c5ccc2[nH]5)CC4)C=C3)c1,20 µM (active),–
O=C(O)c1cc(N(Cc2ccc(C3CCCCC3)cc2)C(=O)c2ccc(Oc3ccccc3)cc2)ccc1O,1.97 µM (active),–
O=C(O)c1ccc(S(=O)(=O)N(Cc2ccc(OC(F)(F)F)cc2)c2ncc(C(F)(F)F)cc2Cl)cc1,3.93 µM (active),–
O=C(NCCCc1ccccc1)c1cccc(-c2cc(O)c3ncccc3c2)c1,–,-12.3% (inactive)
COc1ccc(-c2ccccc2)cc1NS(=O)(=O)c1cc(Cl)cc(Cl)c1O,1.71 µM (active),–
COc1cc(C(=O)O)ccc1NC(=O)C1NC(CC(C)(C)C)C(C#N)(c2ccc(Cl)cc2F)C1c1cccc(Cl)c1F (centres undefined),4.94 µM (active),–
O=C(Nc1cc(C(F)(F)F)cc(C(F)(F)F)c1)c1cnc(Cl)nc1C(F)(F)F,44.1 µM (active),–
CCCCCCCOc1cc2c(cc1/C(C)=C/c1ccc(C(=O)O)cc1)C(C)(C)CCS2(=O)=O,1.97 µM (active),–
CCCCCc1ccc(/C=C/C(=O)Nc2cc(Cl)ccc2C(=O)O)cc1,1.75 µM (active),–
O=C(O)c1ccc(N2C(=O)/C(=C/c3ccc(-c4ccc([N+](=O)[O-])cc4)o3)C=C2c2ccccc2)cc1,1.75 µM (active),–
COc1ccc2nccc(C(=O)CC[C@@H]3CCN(CC#Cc4cc(F)cc(F)c4F)C[C@@H]3C(=O)O)c2c1,44.1 µM (active),–
